From PubChem BioAssay (Tox21) come the findings set out here.

Molecules are shown by their SMILES. “And” between values parts separate entries of the source, which are not always exact repeats. Equal entries are not always repeated. Inconclusive results are not listed. A call without a number means that no potency is given here. More than one record can exist for a structure, and the calls need not agree. The source made the active and inactive calls. Calls come from the whole dose curve; as a rule, active = well fitted cell-killing curve with a large enough effect in the repeat runs; inconclusive = weak or mixed curves, or effect the other way; inactive = no such curve, though single readings can be large or run the other way.
Potency is the fitted concentration of half-maximal effect.

This assay is described as follows: qHTS assay to identify small molecule agonists of the RXR signaling pathway - cell viability counter screen (AID 1159529). Note: nearly all actives have a fitted effect of over 50% in size. The conditions noted are these: RXR-alpha-bla HEK293T viability, CellTiter-Glo, 16 h; series mostly up to 76.8 µM; activity change, negative = cytotoxicity: at the top concentration. An excerpt:
National Center for Advancing Translational Sciences [NCATS]
NIH Chemical Genomics Center [NCGC]
U.S. Environmental Protection Agency [EPA]
National Institutes of Environmental Health Sciences [NIEHS]
National Toxicology Program [NTP]
U.S. Food and Drug Administration [FDA]
The Retinoid X receptor (RXR), a nuclear hormone receptor expressed in liver, spleen, placenta, epidermis, central nervous system. These receptors are able to form homo and heterodimers with other nuclear receptors and due to this heterodimerizing ability, RXR functions as master regulators producing diverse physiological effects. Three subtypes of RXR exist; alpha, beta and gamma. Retinoid X receptor alpha (RXR-alpha) has potential roles in metabolic signaling pathways, skin alopecia, dermal cysts, cardiac development, insulin sensitization etc. Therefore screening environmental chemicals on RXR-alpha signaling can be used for the studies focused on such therapeutic applications. For quantification of RXR-alpha ligands signaling, GeneBLAzer RXR alpha-UAS-bla HEK 293T (Life Technologies, Carlsbad, CA) cells containing a beta-lactamase reporter-gene under control of Retinoid X receptor-alpha response element were used to screen Tox21 10K library. The cytotoxicity of the Tox21 compound library against the RXR-alpha HEK 293T cell line was tested in parallel by measuring cell viability using CellTiter-Glo assay (Promega Corporation, Madison, WI) in the same wells.
Tox21 Assay Protocol Summary:
RXR-alpha HEK 293T cells were dispensed at 2,000 cells/6 uL of assay medium containing 2% charcoal-stripped FBS using a Multidrop Combi (ThermoFisher Scientific, Waltham, MA) dispenser. The assay was performed in black wall/clear-bottom 1536-well plates (Greiner Bio-One North America Inc. Monroe, NC). Tetraoctyl ammonium bromide was used as a positive control in the cytotoxicity screen. After the assay plates were incubated at 37 C and 5% CO2 for 5 hr, 23 nL of compounds dissolved in DMSO, positive control or DMSO only were transferred to the assay plate by a Pintool station (Kalypsys, San Diego, CA). The assay plates were incubated at 37 C and 5% CO2 for 16 hr. One uL of LiveBLAzer B/G FRET substrate (Life Technologies) was added using a Flying Reagent Dispenser (FRD) (Aurora Discovery, San Diego, CA) and the plates were incubated at room temperature for 2 hr. Fluorescence intensity (405 nm excitation, 460/530 nm emission) was measured using an Envision plate reader (PerkinElmer, Shelton, CT). For cytotoxicity, 4 uL/well of CellTiter-Glo reagent was added into the assay plates using an FRD. After 30 min incubation at room temperature, the luminescence intensity was measured using a ViewLux plate reader (PerkinElmer).
As for `CCN(CC)N=O`, the Potency result is “inactive”.
The same measure, in the same setting: in the case of `ClC1C(Cl)C(Cl)C(Cl)C(Cl)C1Cl` (stereo not given) it was “inactive and 43.6 µM (active)”.
Take `CCC(C)(c1ccc(O)cc1)c1ccc(O)cc1`: the “activity change, negative = cytotoxicity” value was -14.1% (inactive).
For `CCCCN(CC)c1c([N+](=O)[O-])cc(C(F)(F)F)cc1[N+](=O)[O-]`, the Potency entry is “inactive”.
Consider `O=C(CCl)c1ccccc1`, for which the Potency result is “inactive”.
With `Cc1ccccc1[N+](=O)[O-]`, the Potency entry is “inactive”.
On to `CC1(C)C(C=C(Cl)Cl)C1C(=O)OC(C#N)c1cccc(Oc2ccccc2)c1` (stereo not given), for which the Potency result is “inactive”.
Consider `CNC(=O)N(C)c1nnc(C(C)(C)C)s1`, for which the Potency entry was “inactive”.
As to `Cc1ccc2c(c1N)C(=O)c1ccccc1C2=O`, the Potency result was “inactive”.
In the case of `COP(=O)(OC)OC`, the Potency result is “inactive”.
As to `Cc1cc(C)cc(C)c1`, the Potency entry is “inactive”.
Consider `O=S(=O)(Oc1ccc(Cl)cc1)c1ccc(Cl)cc1`, for which the Potency entry was “inactive”.
Same read-out and setting: the result for `CCC(C)c1ccc(O)cc1` (stereo not given) reads “inactive”.
As for `O=[N+]([O-])c1c(Cl)c(Cl)c(Cl)c(Cl)c1Cl`, the Potency result was “inactive”.
In the case of `CC(C)(c1cc(Cl)c(O)c(Cl)c1)c1cc(Cl)c(O)c(Cl)c1`, the Potency result is “inactive”.
On the same count and under the same terms, in the case of `COc1ccc(C(CN(C)C)C2(O)CCCCC2)cc1` (stereo not given) it was “inactive”.
Still for that read-out and setting: the result for `CCOc1cc(Oc2ccc(C(F)(F)F)cc2Cl)ccc1[N+](=O)[O-]` reads “inactive”.
For the molecule `CCC(C)(C)c1ccc(O)cc1`, the “activity change, negative = cytotoxicity” value was -13.9% [at 35.3 µM] (inactive).
For the molecule `c1cc(OCC2CO2)ccc1Cc1ccc(OCC2CO2)cc1` (stereo not given), the Potency entry is “inactive”.
With `CCCCCCCCOC(=O)c1ccccc1C(=O)OCCCCCCCC`, the Potency entry was “inactive”.
In the case of `CC(C)NC(C)C`, the Potency entry is “inactive”.
Turning to `Oc1cc(Cl)ccc1Oc1ccc(Cl)cc1Cl`, the Potency was 17.8 µM (active).
Consider `CCC(C)c1cc([N+](=O)[O-])cc([N+](=O)[O-])c1O` (stereo not given), for which the “activity change, negative = cytotoxicity” value was 2.21% (inactive).
In the case of `CCN(CC)C(=O)/C(Cl)=C(\C)OP(=O)(OC)OC`, the Potency result is “inactive”.
`CN(C)C(=O)Nc1ccc(Cl)cc1`: the “activity change, negative = cytotoxicity” value was -4.09% (inactive).
For the molecule `N#CC(Br)Br`, the Potency result was “inactive”.
`O=Cc1ccco1`: the Potency result is “inactive”.
On the same count and under the same terms, in the case of `O=[N+]([O-])c1ccc(O)c([N+](=O)[O-])c1` it was 12.3 µM (active); in that of `Oc1cc(Cl)ccc1Cl`, “inactive”; in that of `CC(O)CCO` (stereo not given), “inactive”.
As for `O=C(NC(=O)c1c(F)cccc1F)Nc1ccc(Cl)cc1`, the Potency entry was “inactive”.
Take `CCCCCc1cc(O)cc(O)c1`: the “activity change, negative = cytotoxicity” value is 4.02% (inactive).
`Oc1c(Cl)c(Cl)c(Cl)c(Cl)c1Cl`: the Potency result is “inactive”.
The same measure, in the same setting: the result for `CCN(N=O)C(N)=O` reads “inactive”; that for `OCC(O)CO`, “inactive”.
In the case of `CCCCCCCCCCCOC(=O)c1ccccc1C(=O)OCCCCCCCCCCC`, the Potency result was “inactive”.
`CC(C)(C)c1ccccc1O`: the “activity change, negative = cytotoxicity” value was -15% (inactive).
As to `C=CCc1ccc2c(c1)OCO2`, the Potency entry is “inactive”.
Still for that read-out and setting: the result for `C1=Cc2cccc3cccc1c23` reads “inactive”; that for `C#CCOS(=O)OC1CCCCC1Oc1ccc(C(C)(C)C)cc1` (stereo not given), 27.6 µM (active) and 43.6 µM (active).
